Screening results deposited in PubChem by National Center for Advancing Translational Sciences (NCATS).
Pol eta inh-1 – inhibitors of human DNA polymerase eta | recombinant Pol eta, fluorescent DNA replication assay | Potency, µM (series often up to 114 µM), hits mostly inhibitors | Q9Y253 | 1.2% of 390,000 active | AID 588591
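Fluorescent replication assay: 50 nM final substrate added after a 15 min room-temperature compound preincubation with 10 nM enzyme. Signal taken at 0 min and again at 10 min.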
Pol beta inh – blocks human DNA polymerase beta activity; AID 485314; 1.3% of 340,000 active; P06746; Pol beta primer extension/strand displacement, fluorescence kinetic; Potency, µM (doses to about 114 µM), usual class: inhibitors
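Kinetic readout of DNA synthesis with strand displacement by Pol beta. Compound and 10 nM enzyme sit 15 min at room temperature; 50 nM substrate starts the reaction, read immediately and at 10 min.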
FEN1 inhibitor – blocks human flap endonuclease 1 | AID 588795 | Recombinant FEN1 flap cleavage, fluorescence, 15 min | 0.35% of 390,000 active | Potency, µM (titrated, usually from 114 µM), hits mostly inhibitors | P39748; note: nearly all actives have a fitted effect of over 65% in size
Target sequence (P39748 whole entry, looked up): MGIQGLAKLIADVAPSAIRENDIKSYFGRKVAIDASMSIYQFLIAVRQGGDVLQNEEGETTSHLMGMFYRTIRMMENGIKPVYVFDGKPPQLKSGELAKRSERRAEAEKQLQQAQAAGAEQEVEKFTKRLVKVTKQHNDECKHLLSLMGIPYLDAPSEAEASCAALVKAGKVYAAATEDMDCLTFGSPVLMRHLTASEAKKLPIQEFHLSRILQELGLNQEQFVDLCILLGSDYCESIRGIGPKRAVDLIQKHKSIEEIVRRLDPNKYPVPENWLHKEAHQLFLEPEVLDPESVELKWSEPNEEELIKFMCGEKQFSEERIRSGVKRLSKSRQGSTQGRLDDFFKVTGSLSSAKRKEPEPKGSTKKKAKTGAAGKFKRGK
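Read-out was taken twice, immediately and after 15 min, following addition of 50 nM substrate to 10 nM FEN1 that had sat with test compound for 15 min at room temperature. Curves came from a four-parameter Hill model.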
WRN inhibitor – inhibitors of human WRN helicase; 0.46% of 360,000 active; Potency, µM (top dose mostly 114 µM), most hits filed as inhibitors; AID 651768; WRN helicase unwinding, fluorescent forked duplex, kinetic; note: nearly all actives have a fitted effect of over 55% in size
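Kinetic fluorescence helicase assay: unwinding of a quenched forked DNA duplex (100 nM final) with 2 mM ATP final raises red fluorescence (525/598 nm). Compounds sat 15 min at room temperature with 20 nM WRN beforehand.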
Pol kappa inh-1 – DNA polymerase kappa (human) inhibition. purified Pol kappa, fluorescent DNA synthesis assay, 10 min. Potency, µM (titrated, usually from 107 µM), hits mostly inhibitors. 0.53% of 400,000 active
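First, compounds were pin-transferred onto 10 nM Pol kappa. After 15 min at room temperature, substrate was added to 50 nM final. Fluorescence was then measured kinetically at 0 and 10 min.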
Pol iota inh – inhibitors of human DNA polymerase iota; AID 588590; Q9UNA4; 1% of 390,000 active; Potency, µM (doses to about 115 µM), usual class: inhibitors; Pol iota fluorescent replication assay, 10 min
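Fluorescent replication assay read twice, at 0 min and 10 min after adding 50 nM (final) substrate. Enzyme (10 nM) and compounds were first incubated 15 min at room temperature; enzyme-free buffer wells were negative controls.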
GALK confirm – galactokinase (human) inhibition, confirmation; shares compounds with Pol eta inh-1; purified GALK, Kinase-Glo ATP depletion luminescence; Potency, µM (top dose mostly 115 µM), actives largely listed as inhibitors; 70% of 150 active; AID 2015
Target sequence (P51570 whole entry, looked up): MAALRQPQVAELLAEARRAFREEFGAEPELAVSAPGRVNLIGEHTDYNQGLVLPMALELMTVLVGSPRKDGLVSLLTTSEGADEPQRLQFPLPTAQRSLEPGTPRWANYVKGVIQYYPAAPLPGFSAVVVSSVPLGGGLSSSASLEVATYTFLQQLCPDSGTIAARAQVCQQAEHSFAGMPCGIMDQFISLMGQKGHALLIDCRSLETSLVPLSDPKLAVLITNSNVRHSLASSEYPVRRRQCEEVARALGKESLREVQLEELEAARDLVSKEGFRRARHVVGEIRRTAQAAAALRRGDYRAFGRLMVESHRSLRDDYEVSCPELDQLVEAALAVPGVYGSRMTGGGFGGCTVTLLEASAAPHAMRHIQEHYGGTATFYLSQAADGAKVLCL
Redox cycling – counter-screen for GALK inhibitors: redox cycling H2O2 generation. Potency, µM (doses to about 115 µM), hits mostly inhibitors. shares compounds with Pol eta inh-1. Phenol red-HRP H2O2 redox cycling, absorbance 600 nm. 40% of 150 active
HEK293 tox – reduces HEK-293 cell viability in GALK counter-screen | shares compounds with Pol eta inh-1 | HEK-293 viability, ATP luminescence (CellTiter-Glo), 24/48 h | Potency, µM (doses to about 46.1 µM), usual class: inhibitors | 10% of 170 active
Pol kappa inh-2 – confirmation of human DNA polymerase kappa inhibitors. purified Pol-kappa, fluorescent strand-displacement substrate. AID 720501. Potency, µM, actives largely listed as inhibitors. 76% of 920 active. shares compounds with Pol eta inh-1
Pol eta inh-2 – Pol eta (human) inhibition, cherry-pick confirmation; 64% of 2,600 active; shares compounds with Pol eta inh-1; Potency, µM, hits mostly inhibitors; Pol eta primer extension, TAMRA/BHQ fluorescence, 10 min
Each line names hits and unclear results; the compound was inactive in the other large screens (follow-up assays come after a bar, where shown). The list is not random: actives were taken first. Their share in the collection is about 2.4%. Calls come from the whole dose curve; as a rule, active = well fitted curve in the direction sought with a large enough effect; inconclusive = small, poorly fitted or top-dose-only effect, or another doubt; inactive = no such curve, though single readings can be large; an effect the other way counts as inactive or inconclusive.

COc1cccc(N2C(=O)/C(=C/c3ccc(C)o3)C(=O)NC2=S)c1	Pol eta inh-1 12.6µM, Pol beta inh 44.7µM, FEN1 inhibitor inconclusive, WRN inhibitor inconclusive, Pol iota inh inconclusive | Pol kappa inh-2 29.9 | Pol eta inh-2 60.1
CN1C(=O)C(=Cc2ccc(SC3CCCCC3)o2)C(=O)N(C)C1=O	Pol eta inh-1 22.4µM, Pol beta inh 22.4µM, Pol iota inh inconclusive | Pol kappa inh-2 inconclusive
O=C(Nc1cccc(F)c1)N1CC2(CCNCC2)C1	none (no result: Pol eta inh-1, Pol beta inh, FEN1 inhibitor, WRN inhibitor, Pol iota inh)
O=C(c1ccc(CS(=O)(=O)c2ccc(Br)cc2)o1)N1CCC2(CC1)OCCO2	none
COc1ccc(N2C(=O)/C(=C/C=C/c3ccccc3[N+](=O)[O-])C(=O)NC2=S)cc1	Pol eta inh-1 22.4µM, Pol beta inh 20µM, FEN1 inhibitor inconclusive, WRN inhibitor 25.1µM, Pol kappa inh-1 inconclusive, Pol iota inh 15.8µM | Pol eta inh-2 inconclusive
Cc1ccc(/C=C2\C(=O)NC(=S)N(c3ccc(F)cc3)C2=O)o1	Pol eta inh-1 12.6µM, Pol beta inh 15.8µM, FEN1 inhibitor inconclusive, WRN inhibitor inconclusive, Pol kappa inh-1 25.1µM, Pol iota inh inconclusive | Pol kappa inh-2 16.8 | Pol eta inh-2 30.1
NC(=O)O	none (no result: Pol eta inh-1, Pol beta inh, FEN1 inhibitor, WRN inhibitor, Pol iota inh)
O=C1NC(=O)N(Cc2ccccc2)C(=O)/C1=C/C=C/c1ccco1	Pol eta inh-1 35.5µM, Pol beta inh inconclusive, FEN1 inhibitor inconclusive, WRN inhibitor 50.1µM, Pol iota inh 14.1µM | Pol eta inh-2 inconclusive
C/C(=C/CCC(C)[C@H]1CC[C@@]2(C)C3=C(CC[C@]12C)[C@@]1(C)CCC(=O)C(C)(C)[C@@H]1CC3)C(=O)O (some centres undefined)	Pol eta inh-1 79.4µM, FEN1 inhibitor 50.1µM, WRN inhibitor 79.4µM | Pol eta inh-2 inconclusive
O=C1NC(=O)N(c2ccc3c(c2)OCO3)C(=O)/C1=C/c1ccc(N2CCCCC2)o1	Pol iota inh inconclusive
O=C1NC(=O)N(c2ccccc2F)C(=O)/C1=C/c1ccc(Sc2nc3ccccc3[nH]2)o1	Pol eta inh-1 20µM, Pol beta inh 22.4µM, FEN1 inhibitor inconclusive, WRN inhibitor 22.4µM, Pol kappa inh-1 22.4µM, Pol iota inh inconclusive | Pol kappa inh-2 26.7 | Pol eta inh-2 30.1
COc1ccc2c(c1O)-c1cc(O)cc3c1[C@@H](C2)N(C)CC3	none (no result: Pol eta inh-1, Pol beta inh, FEN1 inhibitor, WRN inhibitor, Pol iota inh)
CN1C(=O)/C(=C/c2cccn2-c2ccc3ccccc3c2)C(=O)NC1=S	Pol eta inh-1 3.98µM, Pol beta inh 22.4µM, FEN1 inhibitor inconclusive, Pol kappa inh-1 31.6µM, Pol iota inh 8.91µM | Pol eta inh-2 inconclusive
CC(C)C1C(=O)O[C@@H]2CCN3CC=C(COC(=O)[C@](C)(O)[C@]1(C)O)[C@H]23 (some centres undefined)	none (no result: Pol eta inh-1, Pol beta inh, FEN1 inhibitor, WRN inhibitor, Pol iota inh)
Cc1ccc(NS(=O)(=O)c2ccc(Cl)c(N=Nc3c(O)[nH]c(=O)[nH]c3=O)c2)cc1Cl	Pol eta inh-1 22.4µM, FEN1 inhibitor 44.7µM, Pol iota inh inconclusive (no result: Pol beta inh) | Pol kappa inh-2 59.7
CC(C)c1ccc(N2C(=O)NC(=O)/C(=C\c3cnc(-c4ccccc4)nc3)C2=O)cc1	WRN inhibitor inconclusive
Oc1cc[c]([Hg][Cl])cc1	none (no result: Pol eta inh-1, Pol beta inh, FEN1 inhibitor, WRN inhibitor, Pol iota inh)
CC1=C(O)C(=O)[C@@H]2O[C@@H]2C1=O	none (no result: Pol eta inh-1, Pol beta inh, FEN1 inhibitor, WRN inhibitor, Pol iota inh)
CCOC(=O)CC(SP1(=S)OCC2(CCCCC2)CO1)C(=O)OCC (centres undefined)	Pol eta inh-1 inconclusive, Pol iota inh inconclusive (no result: Pol beta inh) | Pol eta inh-2 67.5
CN1C(=O)C(=Cc2ccccc2OCCOc2ccc([N+](=O)[O-])cc2)C(=O)N(C)C1=O	Pol iota inh inconclusive
CN[C@H](CC(C)C)C(=O)N[C@H]1C(=O)N[C@@H](CC(N)=O)C(=O)N[C@@H]2C(=O)N[C@H]3C(=O)N[C@H](C(=O)N[C@H](C(=O)O)c4cc(O)cc(O)c4-c4cc3ccc4O)[C@H](O)c3ccc(c(Cl)c3)Oc3cc2cc(c3O[C@@H]2O[C@H](CO)[C@@H](O)[C@H](O)[C@@H]2O[C@H]2C[C@](C)(N)[C@H](O)[C@H](C)O2)Oc2ccc(cc2Cl)[C@H]1O	FEN1 inhibitor inconclusive (no result: Pol eta inh-1, Pol beta inh, WRN inhibitor, Pol iota inh)
CCOC(=O)CC(SP(=S)(OC)OC)C(=O)OCC (centres undefined)	none (no result: Pol eta inh-1, Pol beta inh, FEN1 inhibitor, WRN inhibitor, Pol iota inh)
CCn1nc(-c2cccs2)nc2c(=O)n(C)c(=O)nc1-2	Pol eta inh-1 0.794µM | GALK confirm 0.211µM | Redox cycling 0.266µM | HEK293 tox inconclusive
O=c1nc(/C=C/c2ccc(Cl)cc2Cl)cc(C(F)(F)F)[nH]1	Pol eta inh-1 31.6µM, WRN inhibitor 50.1µM, Pol iota inh inconclusive | Pol eta inh-2 inconclusive
CC(=O)NCC(N)C(=O)c1ccc(C)cc1 (centres undefined)	none (no result: Pol eta inh-1, Pol beta inh, WRN inhibitor)
COc1ccc(/C=C2\C(=O)NC(=O)N(Cc3ccccc3)C2=O)c(OC)c1OC	FEN1 inhibitor inconclusive, Pol iota inh inconclusive
O=C1NC(=O)N(CCC2=CCCCC2)C(=O)/C1=C\c1cccs1	Pol eta inh-1 20µM, Pol beta inh inconclusive, FEN1 inhibitor inconclusive, WRN inhibitor inconclusive, Pol iota inh 39.8µM | Pol eta inh-2 inconclusive
C[S@@](=O)CCCCN=C=S	none (no result: Pol eta inh-1, Pol beta inh, FEN1 inhibitor, WRN inhibitor, Pol iota inh)
C=CCN1CCC23c4c5ccc(O)c4OC2/C(=N/N=C2\CCC4(O)C6Cc7ccc(O)c8c7C4(CCN6CC=C)C2O8)CCC3(O)C1C5 (centres undefined)	none (no result: Pol eta inh-1, Pol beta inh, FEN1 inhibitor, WRN inhibitor, Pol iota inh)
CCCCCC1C(=O)O[C@H](C)[C@@H](NC(=O)c2cccc(NC=O)c2O)C(=O)OC(C)C1OC(=O)CC(C)C (some centres undefined)	none (no result: Pol eta inh-1, Pol beta inh, FEN1 inhibitor, WRN inhibitor, Pol iota inh)
CCC1(O)C(=O)OCc2c1cc1n(c2=O)Cc2cc3cc(O)ccc3nc2-1 (centres undefined)	Pol eta inh-1 17.8µM, FEN1 inhibitor inconclusive, Pol kappa inh-1 inconclusive, Pol iota inh 22.4µM (no result: Pol beta inh) | Pol eta inh-2 75.7
CCC1(c2ccccc2)C(=O)NC(=O)N(C(=O)c2ccccc2)C1=O (centres undefined)	none (no result: Pol eta inh-1, Pol beta inh, FEN1 inhibitor, WRN inhibitor, Pol iota inh)
